Pf growth 96h – P. falciparum growth inhibition at 96 hours | 6.9% of 320,000 active | Potency, µM (titrated, usually from 28.7 µM), without a hit: top-dose activity change, negative = inhibition, usual class: inhibitors | P. falciparum luciferase reporter growth, 96 h; note: potency is the fitted concentration of half-maximal effect; % is set by controls: 0 for no effect and ±100 for the full control effect
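Two-generation exposure (96 h) targets delayed-death phenotype. Reporter parasites carrying integrated firefly luciferase, in red cells at 2% hematocrit and 0.05% parasitemia final, kept at 37 C, 5% CO2; luminescence loss indicates inhibition.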
Shiga inhibitor – blocks Shiga toxin action in Vero cells | 9.2% of 290,000 active | Vero cells, Shiga toxin protein synthesis inhibition reporter | AID 2315 | inhibition, % at 38.7 µM; in the data active = inhibition mostly above about 28%, no sharp cut-off; inactive = mostly below about 43%; note: 0% is about no effect
Cycloheximide cs – counter-screen for Shiga toxin inhibitors: cycloheximide protein synthesis inhibition | 12% of 300,000 active | max response, % | cell reporter, cycloheximide protein synthesis inhibition counterscreen; in the data active = max response mostly above about 13%, no sharp cut-off; inactive = mostly below about 14%; note: read at 38.3 µM for the half of the compounds with a filed dose; 0% is about no effect
SARS PLP yeast – SARS-CoV PLP inhibition in yeast. Potency, µM (doses to about 32.9 µM), without a hit: at the highest dose activity, positive = growth rescue, hits mostly activators. 0.19% of 330,000 active. S. cerevisiae expressing SARS-CoV PLpro, growth rescue; calls by dose curve; note: potency is the fitted concentration of half-maximal effect; 0% is about no effect; nearly all actives have a fitted effect of over 55% in size
NS1 function inh – blocks influenza NS1 protein function | Potency, µM (top dose mostly 46.1 µM), for inactives: at the highest dose activity, positive = more growth | 0.4% of 270,000 active | AID 2326; calls by dose curve; note: potency is the fitted concentration of half-maximal effect; actives are rising curves; nearly all actives have a fitted effect of over 50% in size
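Compounds were scored for reversing the slow growth caused by influenza A NS1 in S. cerevisiae, measured by optical density at 600 nm. Assay medium contained 2% galactose at pH 6.0; NS1-free yeast of the same strain were the positive control.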
Pf growth 48h – inhibits P. falciparum growth in the first generation, 48 h. P. falciparum luciferase growth in erythrocytes, 48 h. Potency, µM (doses to about 28.7 µM), inactives show at the top dose activity change, negative = inhibition, most hits filed as inhibitors. 5.9% of 310,000 active. AID 504832; note: potency is the fitted concentration of half-maximal effect; % is set by controls: 0 for no effect and ±100 for the full control effect
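Firefly luciferase activity from engineered P. falciparum reports growth; inhibitors lower the luminescent signal. Cultures contained 2% hematocrit erythrocytes at 0.1% final parasitemia.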
The depositor's hits bear a star; ? = inconclusive; / = no result given; [ ] = remark or other dose. Shown are actives, neighbours in structure and some others; about 21% of the full set was active somewhere. Unless noted, calls come from the whole dose curve; as a rule, active = well fitted inhibition curve with a large enough effect; inconclusive = small, poorly fitted or top-dose-only effect, or another doubt; inactive = no such curve, though single readings can be large or run the other way.

SMILES	Pf growth 96h	Shiga inhibitor	Cycloheximide cs	SARS PLP yeast	NS1 function inh	Pf growth 48h
CCC(C)C(=O)Nc1nnc(-c2cccs2)s1 (stereo not given)	11%	59*	64*	-14%	-2%	59%
O=C(Nc1ccc(N2CCOCC2)c(S(=O)(=O)Nc2ccccc2Cl)c1)c1ccc(F)cc1	/	/	/	13%	/	/
N#C/C(=C\c1ccc(N2CCCCC2)c([N+](=O)[O-])c1)c1nn(-c2ccccc2)c(N)c1C#N	-26%	-12	-2	-19%	10%	-18%
OC1(c2ccccc2)CCNC2CCCCC21 (stereo not given)	10µM*	-6	-3	0%	-11%	30%
Cc1cc(F)ccc1S(=O)(=O)N1CCCOC1CNC(=O)C(=O)NCCCN1CCOCC1 (stereo not given)	?	-13	9	-3%	4%	8%
C#CC[N+](C)(C)CCCCCCCCCCCC	0.37µM*	-11	-1	-53%	-36%	1.5µM*
CC(NC(=O)c1cc2ccccc2oc1=O)c1ccccc1 (stereo not given)	12µM*	47*	20*	-11%	-24%	11%
O=C(CN1CCC(C(=O)c2ccc(F)cc2)CC1)Nc1ccccc1Cl	18%	-3	13	-8%	-20%	11%
N#Cc1cc2c(nc1SCc1nc3ccccc3[nH]1)CCC2	-1%	22	44*	-31%	-120%	-16%
O=C(Nc1ccc(F)cc1)c1cccnc1Oc1ccccc1	18%	-3	-2	9%	1%	/
CCOc1ccc(C(NC(=O)/C=C/c2ccco2)c2ccc(OC)c(OC)c2)cc1 (stereo not given)	?	12	8	-15%	-21%	?
O=C(Nc1ncc(Cc2ccccc2)s1)c1cccs1	?	131*	59*	8%	-48%	37%
CC(Cc1ccccc1)NC(=O)c1ccc(N)cc1 (stereo not given)	12µM*	62*	37*	5%	12%	102%
O=C(c1cccc(Cl)c1)c1nn(-c2ccccc2)c(=O)cc1C(F)(F)F	13µM*	20	-2	-6%	-66%	?
Cc1cccc(N2N=C(C(=O)Nc3ccc(Cl)c(S(=O)(=O)N4CCOCC4)c3)CCC2=O)c1	?	/	/	5%	/	12µM*
O=C(NCc1ccccn1)/C(=N/O)c1ccccc1	?	31*	36*	-1%	-1%	53%
Cc1ccc2nc(N3CCN(C(=O)c4ccco4)CC3)c3nncn3c2c1	?	24	1	-5%	5%	-23%
Cc1cc(C)c(C#N)c(SCc2nc3ccccc3[nH]2)n1	-68%	94*	36*	-5%	-60%	/
O=C(Nc1ccc(F)cc1)N1CCN2C(=O)c3ccccc3C12c1ccccc1 (stereo not given)	13µM*	-2	-9	1%	4%	/
O=C1c2ccccc2C2(c3ccccc3)N1CCN2C(=O)C(Cl)(Cl)Cl (stereo not given)	0.83µM*	30	-5	-6%	0%	/
CCOC(=O)C1CCCN(C(=O)CCNS(=O)(=O)c2cc(Br)cnc2N)C1 (stereo not given)	97%	-5	-2	?	11%	-3%
Cn1c(O)c(/C=N/N2CCOCC2)c(=O)n(-c2ccccc2)c1=S	9%	-10	0	1%	1%	13%
O=C(c1cc(Br)c[nH]1)N1CCSCC1	17%	-5	6	2%	0%	13%
CN(C)c1nc(Nc2ccc(F)cc2)nc(Oc2ccc(F)cc2)n1	?	23	-3	-2%	11%	0%
Cc1ccc(C(=O)C(C)OC(=O)c2nc(Cl)ccc2Cl)cc1 (stereo not given)	-7%	-17	-2	2%	2%	8%
SMILES	Pf growth 96h	Shiga inhibitor	Cycloheximide cs	SARS PLP yeast	NS1 function inh	Pf growth 48h
O=P(O)(O)CP(=O)(O)O	-7%	34	-3	4%	1%	12%
CSCCC(NC(=O)c1ccccc1Br)C(=O)N1CCCC(C(F)(F)F)C1 (stereo not given)	4%	12	-2	0%	3%	-8%
COc1ccc2nc(SCC(=O)c3ccco3)[nH]c2c1	191%	63*	48*	2%	-4%	112%
CCOC(=O)C1CCCN(C(=O)CN2C(=O)COc3ccc(C(C)(C)C)cc32)C1 (stereo not given)	/	-20	-6	0%	13%	?
O=C(CCc1ccccc1)Nc1ccccc1F	296%	74*	30*	1%	-5%	/
Cc1ccsc1CN(C)C(=O)c1ccc(Oc2ccccc2)cc1	-26%	63*	18*	-28%	-36%	12%
CC(=O)Nc1nnc(-c2ccco2)o1	16%	16	2	-2%	/	-8%
Cc1cccc2sc(NC(=O)CN(C)S(=O)(=O)c3cccs3)nc12	20%	45*	15	-23%	-72%	20%
O=C(Cn1c(C(=O)NCCCN2CCOCC2)cc2sccc21)c1ccccc1	?	12	-3	/	-8%	-17%
C=CCn1c(COc2ccccc2F)nnc1SCC(=O)NC(=O)NCc1ccco1	5%	-19	-4	3%	10%	/
O=C(c1ccccc1[N+](=O)[O-])N1CCC(Cc2ccccc2)CC1	?	-9	6	?	9%	50%
COc1ccccc1N(C)S(=O)(=O)c1ccc(Cl)c(C(=O)NCC2(N(C)C)CCCCC2)c1	9.3µM*	/	/	1%	/	?
Cc1cc(NC(=O)C(=O)c2cn(C)c3ccccc23)no1	-8%	42	18*	-1%	/	49%
Cc1ccc2c(c1)CCCN2N=O	42%	19	-3	?	5%	8%
O=C(CSc1nnnn1Cc1ccccc1)Nc1cccc(F)c1	14%	35	-3	0%	-5%	40%
Cc1cc(OCc2nc3ccccc3s2)ccc1N	415%	112*	59*	-1%	7%	256%
Cc1ccc(SC(C)C(=O)NC2CC2)cc1 (stereo not given)	10µM*	-2	-2	-7%	8%	10µM*
CCOc1ncccc1C(=O)OCC(=O)Nc1ccc(-c2nc3ccc(C)cc3s2)cc1	57%	128*	76*	-12%	2%	227%
CC1=C/C(=N\OS(=O)(=O)c2ccccc2)C(C)=CC1=O	4.1µM*	18	8.3*	-46%	-147%	/
COc1ccc(Cn2nnnc2C(c2ccccn2)N2CCN(c3cc(Cl)ccc3C)CC2)cc1 (stereo not given)	/	5	-2	-7%	-5%	12µM*
CC(=O)c1cnc2nc(SCc3cccc(C)c3)nn2c1C	175%	9	9.4*	1%	-7%	159%
N#Cc1c(SCC(=O)Nc2nncs2)sc2c(O)cc(=O)[nH]c12	?	-5	-1	-2%	?	-13%
COc1ccccc1OCCC(=O)OCC(=O)c1c(N)n(C)c(=O)n(C)c1=O	4%	-7	-2	-1%	-5%	0%
O=C(Nc1cc(S(=O)(=O)N2CCCCCC2)ccc1OCC(F)(F)F)c1ccc(=O)[nH]c1	?	/	/	-5%	/	-19%

Source: PubChem BioAssay
